Our source for the Potency values is PubChem BioAssay (Tox21).

A short description of experiment [1]: Nuclear factor erythroid 2-related factor 2/antioxidant responsive element (Nrf2/ARE) small molecule agonists: luciferase reporter gene qHTS assay in human keratinocytes (AID 1919969). Further: nearly all actives have a fitted effect of over 35% in size. Further: potency means the concentration at half of the fitted maximal effect. On the technique in general: In a reporter assay the amount or activity of a reporter protein is the signal.
In experiment [2] the target is Gonadotropin-releasing hormone receptor (Homo sapiens) (UniProt P30968). Briefly: Human gonadotropin-releasing hormone receptor (GnRHR) small molecule agonists, calcium flux assay in GnRHR-HEK293 cells (AID 1920063). Further: nearly all actives have a fitted effect of over 35% in size. The method, boiled down:
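HEK293 cells stably expressing human GnRHR were dye-loaded for 1 h at 37 C. Compound was added in agonist mode and fluorescence (Ex/Em 480/540) recorded kinetically for 3 min. Fifteen concentrations, triplicates.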

Experiment [3] is described as follows: G protein-coupled receptor (GPCR) small molecule agonists, calcium flux assay: HEK293 wild type cell line counter screen (AID 1920065). Summed up:
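Wild-type HEK293 cells plated 18 h, loaded with calcium dye 1 h at 37 C, then compounds added in agonist mode (ATP as positive control). Kinetic fluorescence Ex/Em 480/540 recorded 3 min at 1 sec intervals; 15 concentrations, triplicate.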
On the technique in general: A change in cytosolic calcium serves as a functional read-out for many receptors and channels.

Experiment [4] is described as follows: p53 small molecule agonists, cell-based qHTS assay with human liver microsomes (AID 1963577). The method, boiled down: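 p53RE-bla cells, 4,000/well, compound added after 5 h, with human liver microsomes 0.5 mg/mL and NADPH 0.5 mg/mL final; 16 h at 37 C, then LiveBLAzer 2 h RT, fluorescence.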
(In general: In qHTS, concentration-response curves come from the screen itself.)

A short description of experiment [5]: p53 small molecule agonists, cell-based qHTS assay with rat liver microsomes (AID 1963578). Summed up: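 p53RE-bla cells, 4,000/well, pre-incubated 5 h, then given compounds plus rat liver microsomes (0.5 mg/mL final) and NADPH (0.5 mg/mL final). Incubation 16 h at 37 C; beta-lactamase reporter read by LiveBLAzer fluorescence after 2 h at room temperature.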

The nature of experiment [6]: p53 small molecule agonists, cell-based qHTS assay with human liver microsomes: qHTS cell viability counter screen (AID 1963579). Further: nearly all actives have a fitted effect of over 45% in size. Summed up:
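p53RE-bla cells, 4,000/well, dosed 5 hours after plating, with human liver microsomes (0.5 mg/mL final) plus NADPH (0.5 mg/mL final), 16 hours at 37 C. Viability read as CellTiter-Glo luminescence after 30 min at room temperature.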

The nature of experiment [7]: p53 small molecule agonists, cell-based qHTS assay with rat liver microsomes: qHTS cell viability counter screen (AID 1963580). Further: nearly all actives have a fitted effect of over 45% in size. The method, boiled down: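 p53RE-bla HCT-116 cells (4,000/well) rested 5 h at 37 C, then given Tox21 compounds in DMSO with rat liver microsomes (0.5 mg/mL final) plus NADPH (0.5 mg/mL final) for 16 h at 37 C. Viability read by CellTiter-Glo luminescence after 30 min at room temperature.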

The nature of experiment [8]: p53 small molecule agonists, cell-based qHTS assay (AID 1963582; active means well fitted activation curve with a large enough effect in the signal ratio in the repeat runs, not every such curve was filed as active; the % refers to the signal ratio). Summed up:
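p53RE-bla reporter cells, compounds added in DMSO after 5 h plating, incubated 16 h at 37 C. Beta-lactamase read via 2 h room-temperature LiveBLAzer B/G FRET substrate, fluorescence intensity.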

Experiment [9] concerns the target 5-hydroxytryptamine receptor 2A (Homo sapiens) (UniProt P28223). Briefly: 5-hydroxytryptamine receptor 2A (HTR2A) small molecule agonists, cell-based qHTS assay (AID 1963587). Further: nearly all actives have a fitted effect of over 30% in size. Further: potency means the concentration at half of the fitted maximal effect. Summed up: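 HTR2A-CHO cells, plated 18 h at 37 C/5% CO2, dye-loaded 1 h at 37 C; compounds in DMSO added by pin tool (agonist mode). Intracellular calcium flux read as kinetic fluorescence on FDSS over 2 min at 1 s intervals.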

Experiment [10] deals with Muscarinic acetylcholine receptor M1 (Homo sapiens) (UniProt P11229). Briefly: Cholinergic receptor muscarinic 1 (CHRM1) small molecule antagonists, cell-based qHTS assay (AID 1963588). Further: nearly all actives have a fitted effect of over 40% in size. The method, boiled down: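 CHRM1-CHO calcium-flux assay, antagonist mode. Cells were seeded 18 h, dye-loaded 1 h at 37 C and given compound for 5 min at RT, then acetylcholine was added at 50nM. FDSS fluorescence was read 3 min; 15 concentrations, three runs.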
Muscarinic acetylcholine receptor M1 (Homo sapiens), sequence (P11229 whole entry, looked up): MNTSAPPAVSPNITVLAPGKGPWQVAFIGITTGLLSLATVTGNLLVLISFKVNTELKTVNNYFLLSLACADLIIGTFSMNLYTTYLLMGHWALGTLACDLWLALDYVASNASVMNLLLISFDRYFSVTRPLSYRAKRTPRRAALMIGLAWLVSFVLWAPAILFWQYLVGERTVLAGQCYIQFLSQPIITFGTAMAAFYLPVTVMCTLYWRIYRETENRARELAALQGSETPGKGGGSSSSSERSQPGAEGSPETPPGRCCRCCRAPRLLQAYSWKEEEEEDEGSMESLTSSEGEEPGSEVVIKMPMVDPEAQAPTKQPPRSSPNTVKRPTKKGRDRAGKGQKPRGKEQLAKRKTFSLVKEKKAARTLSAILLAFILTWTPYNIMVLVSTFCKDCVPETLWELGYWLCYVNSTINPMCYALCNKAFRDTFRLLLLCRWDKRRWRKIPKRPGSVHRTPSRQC

Experiment [11] shares this target. Put plainly: Cholinergic receptor muscarinic 1 (CHRM1) small molecule agonists, cell-based qHTS assay (AID 1963589). Further: nearly all actives have a fitted effect of over 35% in size. Summed up:
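CHO cells stably expressing human CHRM1 were loaded with calcium dye for 1 h at 37 C, then compound was added in agonist mode. Intracellular calcium fluorescence was followed kinetically at 1 s intervals. Fifteen concentrations were tested in three independent runs.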

Experiment [12] in a line: cAMP Responsive Elements (CRE) small molecule agonists, cell-based qHTS assay (AID 1963590). Summed up:
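CRE-bla HEK 293T cells, 2,000/well in DMEM with 10% dialyzed FBS and 25 mM HEPES, pre-incubated 18 h at 37 C, then exposed to compound 3 h at 37 C. Beta-lactamase reporter read with LiveBLAzer B/G FRET substrate after 2 h at room temperature.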

Experiment [13] can be described thus: cAMP Responsive Elements (CRE) small molecule antagonists, cell-based qHTS assay (AID 1963591; active means well fitted inhibition curve with a large enough effect in the signal ratio in the repeat runs, not every such curve was filed as active; the % refers to the signal ratio). The method, boiled down:
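CRE-bla HEK293T cells plated 18 h, then given compound plus NKH477 at 0.25 uM final for 3 h at 37C. Beta-lactamase reporter read with LiveBLAzer B/G FRET substrate after 2 h at room temperature.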

In experiment [14] the target is Beta-2 adrenergic receptor (Homo sapiens) (UniProt P07550). Put plainly: Adrenergic beta2 receptor (ADRB2) small molecule antagonists, cell-based qHTS assay (AID 1963592). Further: series mostly up to about 92 µM; nearly all actives have a fitted effect of over 50% in size. Summed up: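 Cells (CHO, stable ADRB2 overexpression) incubated 18-20hr at 37C; compounds added from DMSO; agonist mix (1nM isoproterenol, 100uM IBMX, 25uM Ro-20-1724) added; 0.5hr RT; d2-cAMP and anti-cAMP-cryptate added; 1hr RT; 665/615 nm read.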
Beta-2 adrenergic receptor (Homo sapiens), sequence (P07550 whole entry, looked up): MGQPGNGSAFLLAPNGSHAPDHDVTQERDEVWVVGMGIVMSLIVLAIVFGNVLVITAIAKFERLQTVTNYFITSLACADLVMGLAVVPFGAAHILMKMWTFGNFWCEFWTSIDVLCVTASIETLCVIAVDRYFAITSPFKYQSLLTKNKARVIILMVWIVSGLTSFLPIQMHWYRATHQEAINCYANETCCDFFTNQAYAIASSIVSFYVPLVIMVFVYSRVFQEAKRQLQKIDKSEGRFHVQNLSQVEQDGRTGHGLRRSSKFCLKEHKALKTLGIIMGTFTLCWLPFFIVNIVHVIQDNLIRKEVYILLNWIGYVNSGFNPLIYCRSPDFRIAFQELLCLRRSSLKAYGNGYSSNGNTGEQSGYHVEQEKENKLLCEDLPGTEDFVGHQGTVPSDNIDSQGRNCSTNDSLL

Experiment [15] shares this target. Briefly: Adrenergic beta2 receptor (ADRB2) small molecule agonists, cell-based qHTS assay (AID 1963593).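 Further: CHO cells stably overexpressing human ADRB2.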 The method, boiled down: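 CHO cells stably over-expressing ADRB2 were plated overnight at 37C, then dosed with compounds plus a stimulation mix containing 100uM IBMX and 25uM Ro-20-1724 for 0.5hr at room temperature. cAMP was measured by HTRF competition, 1hr.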

Experiment [16] addresses D(2) dopamine receptor (Homo sapiens) (UniProt P14416). Put plainly: Dopamine D2 receptor (DRD2) small molecule agonists, cell-based qHTS assay (AID 1963594). Further: nearly all actives have a fitted effect of over 35% in size. The method, boiled down: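 HEK293 cells stably expressing DRD2 were cultured 24 h at 37 C, then given Ro20-1724 (0.1 mM final) and compounds for 10 min at room temperature. NKH477 (200nM) was then added for 30 min. cAMP was read by HTRF.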

Experiment [17] has the same target. Briefly: Dopamine D2 receptor (DRD2) small molecule antagonists, cell-based qHTS assay (AID 1963595; active means well fitted inhibition curve with a large enough effect in the signal ratio in the repeat runs, with a control signal flat; the % refers to the signal ratio). The method, boiled down:
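Human DRD2 antagonist qHTS measuring cAMP by HTRF. The cells are exposed to compound for 10 min, then to NKH477 (200 nM) and quinpirole (12 nM) for 30 min at RT, with Ro20-1724 (0.1 mM) present throughout.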

Experiment [18] can be described thus: p53 small molecule agonists, cell-based qHTS assay: qHTS cell viability counter screen (AID 1963581). Further: nearly all actives have a fitted effect of over 45% in size. The method, boiled down: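 p53RE-bla HCT-116 cells, compounds added 5 h after plating and incubated 16 h at 37 C. Cytotoxicity measured in the same wells as intracellular ATP by CellTiter-Glo luminescence after 30 min at room temperature.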
Experiment [19] has as its target 5-hydroxytryptamine receptor 2A (Homo sapiens) (UniProt P28223). Put plainly: 5-hydroxytryptamine receptor 2A (HTR2A) small molecule antagonists, cell-based qHTS assay (AID 1963586). Further: nearly all actives have a fitted effect of over 45% in size. The method, boiled down:
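Antagonist-mode intracellular calcium assay: DOI (4 nM) added after 5 min compound pre-incubation at room temperature to dye-loaded HTR2A-CHO cells. Fluorescence followed for 3 min, sampled every second.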

The target of experiment [20] is KiSS-1 receptor (Homo sapiens) (UniProt Q969F8). Put plainly: Human kisspeptin (KISS1R) small molecule agonists, calcium flux assay in KISS1R-HEK293 cells (AID 1920064; active means well fitted activation curve with a large enough effect in the repeat runs). Summed up: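 HEK293 cells stably expressing human KISS1R were loaded with calcium dye for 1 h at 37 C, then given compound; fluorescence (Ex/Em 480/540) was read kinetically for 3 min. Fifteen concentrations, triplicate.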
KiSS-1 receptor (Homo sapiens), sequence (Q969F8 whole entry, looked up): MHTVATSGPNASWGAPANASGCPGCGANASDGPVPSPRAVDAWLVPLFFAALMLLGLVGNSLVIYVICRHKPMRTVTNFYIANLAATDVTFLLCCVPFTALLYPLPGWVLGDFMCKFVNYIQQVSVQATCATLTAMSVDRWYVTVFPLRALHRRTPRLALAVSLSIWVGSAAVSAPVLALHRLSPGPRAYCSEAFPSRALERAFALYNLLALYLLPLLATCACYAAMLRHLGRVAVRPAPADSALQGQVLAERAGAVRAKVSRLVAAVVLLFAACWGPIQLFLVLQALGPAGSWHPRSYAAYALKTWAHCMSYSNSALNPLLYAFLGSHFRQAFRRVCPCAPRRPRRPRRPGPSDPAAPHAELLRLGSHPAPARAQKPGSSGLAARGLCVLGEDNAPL

Values without a mark were called inactive. Records with an inconclusive call do not appear. The source made the active and inactive calls. Unless noted, the call rests on the fitted dose curve.

5-hydroxytryptamine receptor 2A (Homo sapiens), sequence (P28223 whole entry, looked up): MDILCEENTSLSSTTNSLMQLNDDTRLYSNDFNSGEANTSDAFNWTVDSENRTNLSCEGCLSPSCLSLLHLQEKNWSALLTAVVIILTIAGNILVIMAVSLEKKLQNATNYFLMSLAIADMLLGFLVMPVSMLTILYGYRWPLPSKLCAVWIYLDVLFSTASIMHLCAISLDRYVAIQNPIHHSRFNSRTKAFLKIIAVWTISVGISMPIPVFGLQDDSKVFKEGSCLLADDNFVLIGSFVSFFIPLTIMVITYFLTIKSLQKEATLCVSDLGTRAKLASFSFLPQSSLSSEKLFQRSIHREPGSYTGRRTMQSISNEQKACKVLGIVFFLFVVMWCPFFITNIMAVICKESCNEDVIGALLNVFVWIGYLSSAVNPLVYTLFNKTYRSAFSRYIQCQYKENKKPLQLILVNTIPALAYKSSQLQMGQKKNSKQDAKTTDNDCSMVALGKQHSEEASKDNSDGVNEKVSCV
D(2) dopamine receptor (Homo sapiens), sequence (P14416 whole entry, looked up): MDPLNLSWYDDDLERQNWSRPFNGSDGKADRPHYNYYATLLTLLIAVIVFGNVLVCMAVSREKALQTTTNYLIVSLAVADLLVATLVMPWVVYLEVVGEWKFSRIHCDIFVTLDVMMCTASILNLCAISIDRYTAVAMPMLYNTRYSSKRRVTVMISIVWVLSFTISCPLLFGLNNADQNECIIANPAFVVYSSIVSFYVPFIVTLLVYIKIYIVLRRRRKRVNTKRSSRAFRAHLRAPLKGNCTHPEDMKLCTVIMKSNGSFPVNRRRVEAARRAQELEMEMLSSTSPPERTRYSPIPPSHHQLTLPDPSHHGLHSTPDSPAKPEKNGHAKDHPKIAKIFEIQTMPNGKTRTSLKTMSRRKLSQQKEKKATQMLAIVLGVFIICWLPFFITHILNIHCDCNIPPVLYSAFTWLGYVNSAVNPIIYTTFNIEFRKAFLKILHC
Gonadotropin-releasing hormone receptor (Homo sapiens), sequence (P30968 whole entry, looked up): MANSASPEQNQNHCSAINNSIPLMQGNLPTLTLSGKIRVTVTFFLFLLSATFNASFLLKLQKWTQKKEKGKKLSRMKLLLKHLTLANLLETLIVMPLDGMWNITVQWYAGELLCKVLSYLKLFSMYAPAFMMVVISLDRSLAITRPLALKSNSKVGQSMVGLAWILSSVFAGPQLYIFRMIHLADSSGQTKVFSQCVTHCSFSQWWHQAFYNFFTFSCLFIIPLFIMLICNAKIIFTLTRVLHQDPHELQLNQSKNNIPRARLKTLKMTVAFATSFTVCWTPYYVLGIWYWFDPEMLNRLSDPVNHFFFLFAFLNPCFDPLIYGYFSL

On to `CCCCCCCCCCCCCCOS(=O)(=O)O`, for which the Potency entry in [1], in [2], in experiment [3], in experiment [4], in experiment [5] and in experiment [6] was “inactive” in each case. Further, the Potency entry in experiment [7], in experiment [8], in [10], in experiment [11], in [12] and in experiment [13] was “inactive” each time. The Potency result in [14], in experiment [15], in [16] and in experiment [17] was “inactive” throughout. Moreover, the Potency in experiment [9] is 43.6 µM (active).

Take `NC(=S)NC(N)=S`: in experiment [1], the Potency was 13.7 µM (active). Also, the Potency result in experiment [2], in [3], in [4], in [5], in experiment [6] and in [7] was “inactive” in each case. Further, the Potency result in experiment [18], in experiment [8], in [19], in experiment [9], in [10] and in experiment [11] was “inactive” in each case. The Potency result in experiment [12], in experiment [13], in [14], in experiment [15], in [16] and in experiment [17] was “inactive” each time.

As to `Oc1cccc(-c2c3nc(c(-c4cccc(O)c4)c4ccc([nH]4)c(-c4cccc(O)c4)c4nc(c(-c5cccc(O)c5)c5ccc2[nH]5)CC4)C=C3)c1`, the Potency result in experiment [1], in experiment [2], in experiment [20], in experiment [5], in experiment [6] and in [7] was “inactive” in each case. In addition, the Potency entry in experiment [9], in [10], in [11] and in experiment [13] was “inactive” each time.

Consider `CC(C)N(C)C`, for which the Potency entry in [1], in experiment [2], in experiment [20], in [5], in experiment [6] and in experiment [7] was “inactive” throughout. Further, the Potency entry in experiment [18], in experiment [8], in experiment [9], in experiment [10], in experiment [11] and in experiment [13] was “inactive” throughout. Besides, the Potency entry in experiment [14], in experiment [16] and in experiment [17] was “inactive” each time.

Regarding `Nc1ccc(O)c(N)c1`, the Potency result in [1], in [20], in experiment [3], in experiment [4], in [5] and in [6] was “inactive” in each case. For the same molecule, the Potency result in experiment [18], in [19], in [9], in experiment [10], in [11] and in experiment [12] was “inactive” throughout.

Turning to `CCCCc1oc2ccc(NS(C)(=O)=O)cc2c1C(=O)c1ccc(OCCCN(CCCC)CCCC)cc1`, the Potency entry in experiment [1], in experiment [20], in experiment [3], in experiment [4], in [5] and in experiment [6] was “inactive” throughout. Besides, the Potency result in [7], in [19], in experiment [10], in experiment [11], in [14] and in [16] was “inactive” throughout.

Turning to `O=C(/C=C/c1ccc(O)c(O)c1)O[C@@H](C(=O)O)[C@@H](OC(=O)/C=C/c1ccc(O)c(O)c1)C(=O)O`, the Potency result in experiment [1], in experiment [20], in experiment [3], in experiment [4], in experiment [5] and in [6] was “inactive” each time. In addition, the Potency result in experiment [18], in experiment [8], in [9], in [10], in experiment [11] and in experiment [12] was “inactive” in each case. Further, the Potency result in [13] and in [14] was “inactive” throughout.
